39 compounds from PubChem BioAssay (NCI) can be followed below.

This is part of a sample that, as a whole, favours compounds with a hit. Of some 83,000 tested, about 20% had one in any assay.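 Cells were grown in 96-well plates and exposed to the test compound at a single concentration for 48 hours; results are reported as percent growth, with values below 10 considered active.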 A number with no mark means an inactive call. Calls of active or inactive are those of the source.

The assay has as its system HL-60(TB) leukemia. The experiment in a line: NCI-60 one-dose screen, 48 h (100 = growth as untreated, 0 = no growth, -100 = all killed). The conditions noted are these: 10 µM unless noted.
Regarding `C=CCN1C=CC(=O)[C@H](O[Si](C)(C)C(C)(C)C)[C@@H]1/C=C/c1ccccc1`, the growth was -33.3% [100 µM] (active).

Regarding `CCOC(=O)c1sc(-c2ccc(OS(=O)(=O)c3ccc(C(C)(C)C)cc3)c(C=O)c2)nc1C`, the growth was 21.3%. Turning to `C=C1C(=O)O[C@H]2[C@H]1CC/C(COC(=O)c1ccc3ccccc3c1)=C\CC[C@@]1(C)O[C@@H]21`, the growth was -53.5% (active). In the case of `C=CCn1c(C)nc2ccc(Nc3nc(Nc4ccc(F)cc4)nc4ccccc34)cc21` it was 51.6%. Next, `O=C1c2cccnc2C(=O)c2nc3cc(N4CCN(C5CC5)CC4)ccc3nc21`: -43.1% (active); `CCCCN(CC)CC(CC)Nc1cc(OC)cc2cccnc12` (centres undefined): 126%.

As to `COc1ccc(Cn2cc(Cn3cc(C=C4C(=O)NC(=O)NC4=O)c4ccccc43)nn2)cc1`, the growth is 82.6%. In the case of `N/N=C(/Cc1ccccc1)NNC(N)=S` it was 97.8%; in that of `CCCCC(CCCCCC(CCCC)NCc1ccc2c(c1)OCO2)NCc1ccc2c(c1)OCO2` (centres undefined), -76.6% (active); in that of `CN(CC(=O)N(Cc1ccc(C2CCCCC2)cc1)c1ccc(C(=O)O)cc1)S(=O)(=O)c1c(F)c(F)c(F)c(F)c1F`, -28.6% (active). With `Ic1cccs1`, the growth is 104%. In the case of `S=C(N/N=C/c1ccccn1)Nc1ccccn1` it was -13.7% (active); in that of `CC[C@@H]1OC(=O)[C@H](C)[C@@H](O[C@H]2C[C@@](C)(OC)[C@@H](O)[C@H](C)O2)[C@H](C)[C@@H](O[C@@H]2O[C@H](C)C[C@H](N(C)C)[C@H]2O)[C@](C)(O)C[C@@H](C)[C@@H]2N[C@@H](COCCOC)O[C@H]([C@H]2C)[C@]1(C)O`, 94.2%; in that of `N=C(N)c1ccc(-c2ccc(-c3ccc(-c4cccs4)s3)s2)cc1F`, 99.7%. As for `CCCCCCCCCCCCNC(=O)N[C@H](C(=O)N[C@H]1/C=C/CCNC(=O)/C=C/[C@H](C)NC1=O)C(C)C`, the growth is -25.2% (active). In the case of `COc1ccc(C2=NN(C(=O)c3cc(OC)c(OC)c(OC)c3)C(c3ccc(N(C)C)cc3)C2)cc1` (centres undefined) it was -18.4% (active); in that of `O=C1NC(=O)/C(=C\c2ccco2)S1`, 74.2%; in that of `CCN(CC)c1ccc(/C=N/NC(=O)c2ccc(Nc3ccnc(C(F)(F)F)c3)cc2)c(O)c1`, 53.2%. Next, `COc1cc(C2CC(c3ccc(Nc4ccnc5cc(Cl)ccc45)cc3)=NN2c2ccc(Cl)cc2)cc(OC)c1OC` (centres undefined): 40.3%; `CCOC(=O)Cn1c(=O)c2c3ccccc3n(C)c2n2nnc(-c3ccccc3)c12`: 68.5%; `COc1ccc(/C=C(\C#N)C(=O)Nc2cccc(Nc3nc(SC)nc(-c4cccc([N+](=O)[O-])c4)c3C#N)c2)cc1OC`: 95%. For the compound `O=C(Nc1nc(Cl)nc(Nc2ccc(N3CCOCC3=O)cc2)n1)c1ccc(Cl)s1`, the growth is 68.7%.

As to `COC(=O)Nc1nc2ccc(S(=O)c3ccccc3)cc2[nH]1` (centres undefined), the growth was 22.7%. On to `O=C1c2ccccc2CCC1(Br)Br`, for which the growth was -31.3% (active). As for `CN(C)CCCN(CCC1CCCCC1)CCC1CCCCC1`, the growth is 30.1%. In the case of `COc1ccc(/C=C/C(=O)OCC(=O)NNC(=O)c2ccccc2)cc1OC` it was 72.2%.

For `COc1cccc(NC(=O)c2sc3nc4c(cc3c2N)C(=O)CCC4)c1`, the growth is -2.55% (active). Turning to `O=C(c1ccccc1)C(Sc1ccccc1)c1ccccc1` (centres undefined), the growth is 84.1%.

On to `CC(=O)[C@@H]1CC[C@]2(C(=O)O)CC[C@]3(C)[C@H](CC[C@@H]4[C@@]5(C)Cc6c([nH]c7ccccc67)C(C)(C)[C@@H]5CC[C@]43C)[C@@H]12`, for which the growth is 53.4%. In the case of `O=C1CC[C@@H](C(=O)N[C@H]2CSSC[C@@H](C(=O)N/C=C/c3ccc(O)cc3)NC(=O)[C@H](Cc3ccccc3)NC(=O)[C@@H]3CCCN3C(=O)[C@@H]3CCCN3C2=O)N1`, the growth is 74%. In the case of `CCN(CC)CCC(CNc1ccnc2cc(Cl)ccc12)c1ccc(O)cc1` (centres undefined) it was -1.95% (active); in that of `Nc1ccc(-c2nc3cc(Oc4ccc(Oc5ccc6[nH]c(-c7ccc(N)cc7)nc6c5)cc4)ccc3[nH]2)cc1`, 103%; in that of `Cc1nc2ccccc2c(/C=C/c2ccc(Cl)cc2)c1C(=O)/C=C/c1ccccc1`, 5.7% (active). Next, `NS(=O)(=O)c1ccc(C(=O)N=Nc2c(O)[nH]c3ccc(Cl)cc23)cc1`: 102%; `COc1cc2c(cc1OC)C(=O)OC2`: 156%.

Regarding `O=c1[nH]c(-c2ccccc2)nc(CN2CCCCC2)c1O`, the growth was 84.4%.

For `C=C(C)[C@@H]1CC[C@]2(C)[C@H](CC=C3[C@@H]4CC(C)(C)CC[C@]4(C(=O)OC)CC[C@]32C)[C@@]1(C)CC/C(N)=N/O`, the growth is 2.39% (active). Next, `Nc1nc2ccccc2c2c(=O)c3cc(Cl)ccc3sc12`: 103%; `COc1cccc2nc(Nc3cccc(NC(=O)c4ccc(N5CCN(C)CC5)c(C(F)(F)F)c4)c3)ccc12`: 37.6%.
